A short description of experiment [1]: qHTS Assay for Lipid Storage Modulators (AID 1519; calls by dose curve; as to activity change, negative = inhibition: % is scaled to controls: 0 for no effect and ±100 for the full control effect). Particulars: Drosophila S3 cells, BODIPY lipid droplet/cell ratio, laser cytometry, cells loaded with oleic acid; for activity change, negative = inhibition: at 57.5 µM (top of the series). In short, it runs like this:
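Cells seeded at 5,000 per well were treated with compounds over a concentration series and loaded with oleic acid (400 uM, as added). Lipid droplet fluorescence (488 nm excitation, 500-530 nm channel) was read by laser-scanning cytometry and normalized to 20 uM Triacsin C.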

Experiment [2] addresses Ubiquitin carboxyl-terminal hydrolase 1 (Homo sapiens) (UniProt O94782). Put plainly: Inhibitors of USP1/UAF1: Pilot qHTS (AID 504865).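 Also: rhodamine fluorescence freed from ubiquitin-rhodamine substrate followed over time; top concentration of the series differs between compounds; % is scaled to controls: 0 for no effect and ±100 for the full control effect; nearly all actives have a fitted effect of over 35% in size.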 Conditions: purified USP1/UAF1, Ub-rhodamine cleavage fluorescence; series mostly up to 114 µM. In short, it runs like this:
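Enzyme-free wells gave the negative control, while test wells held 1nM USP1/UAF1 preincubated with compound for 15 min at room temperature. Ub-Rho at 150nM final started the reaction, and fluorescence at 480/540 nm was recorded kinetically.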

Experiment [3] concerns the target DNA dC->dU-editing enzyme APOBEC-3G (Homo sapiens) (UniProt Q9HC16). Put plainly: qHTS for inhibitors of Vif-A3G interactions: Validation (AID 588379). Also: 0% is about no effect. Particulars: Vif-A3G protein interaction assay; series mostly up to 46.1 µM. In short, it runs like this: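 Yellow fluorescence (Ex 488, Em 500-530) of Vif-coexpressing HeLa A3G-eYFP cells, scanned by Acumen cytometer, reports blocked A3G degradation. Cells plated at 700/well overnight at 37 deg C before compound addition, then a further overnight compound incubation at 37 deg C.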

Experiment [4] is described as follows: Confirmation and Secondary Assay for Modulators of Hemoglobin Beta Chain Splicing at IVS2 654 locus (AID 910).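 Also: HeLa cells stably carrying EGFP split by mutant beta-globin IVS2-654 intron; % of control where 0% means no effect.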 Conditions: HeLa EGFP-654 splicing reporter, GFP fluorescence, 48 h; series mostly up to 46.1 µM. A digest of the protocol:
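HeLa cells stably expressing EGFP interrupted by β-globin IVS2-654 intron, seeded overnight in Opti-MEM/2% FCS, then treated 2 days at 37 °C. Restored splicing read as total peak GFP intensity per well by laser scanning cytometry (488 nm excitation, 500–520 nm emission); 500 nM antisense PNA as control.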

The nature of experiment [5]: Confirmation and Secondary Assay for Modulators of Hemoglobin Beta Chain Splicing at IVS2 705 locus (AID 930).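 Also: GFP fluorescence per well restored by corrected splicing of the IVS2-705 intron in EGFP; % of control where 0% means no effect.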 Particulars: HeLa EGFP-705 splicing reporter, GFP fluorescence, 48 h; series mostly up to 46.1 µM. A digest of the protocol: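 Secondary splice-site specificity test uses HeLa expressing CMV-driven EGFP interrupted by IVS2-705; cells were treated 2 days at 37C with 500 nM antisense PNA as positive control.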

Experiment [6] concerns the target Luciferin 4-monooxygenase (Photinus pyralis) (UniProt P08659). Put plainly: Biochemical firefly luciferase enzyme assay for NPC (AID 624030).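 Also: purified P. pyralis luciferase at 10 nM with luciferin and ATP substrate; 0% = DMSO and -100% = full luciferase inhibition by PTC124 control; nearly all actives have a fitted effect of over 70% in size.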 Conditions: purified P. pyralis luciferase, luminescence, 5 min; series mostly up to 24.9 µM. In short, it runs like this:
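Purified P. pyralis luciferase at 10 nM in 50 mM Tris Acetate (final), luminescence read within 5 minutes of enzyme addition to compounds. Activity normalised to PTC124 versus DMSO; concentration-response curves classed by r2, magnitude and activity.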

Experiment [7] is described as follows: qHTS profiling for inhibitors of Plasmodium falciparum proliferation (AID 504749). Also: nearly all actives have a fitted effect of over 60% in size. Also: potency is read from the fitted curve at half-maximal effect.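 As to activity, negative = inhibition: 0% = DMSO vehicle and full inhibition = artemisinin control.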 Particulars: P. falciparum in erythrocytes, SYBR Green DNA, 72 h, at 28.7 µM (top of the series). A digest of the protocol:
(§1)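 Each compound contacts P. falciparum-infected red blood cells for 72 h at 37 C; lysis buffer (Tris, EDTA, saponin, Triton X, SYBR Green I) is added and fluorescence measured next morning; values normalized to controls.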

Experiment [8] deals with CP194. The experiment is described as above. Conditions: P. falciparum in erythrocytes, SYBR Green DNA, 72 h; series mostly up to 12.8 µM. A digest of the protocol: as §1
Experiment [9] concerns CP201. The experiment is described as above. Conditions: P. falciparum in erythrocytes, SYBR Green DNA, 72 h; series mostly up to 12.8 µM. In short, it runs like this:
as §1

For experiment [10], the system named is CP262. The description is as above. Conditions: P. falciparum in erythrocytes, SYBR Green DNA, 72 h; series mostly up to 12.8 µM. A digest of the protocol: as §1
For experiment [11], the system named is CP268. The experiment is described as above. Particulars: P. falciparum in erythrocytes, SYBR Green DNA, 72 h; series mostly up to 12.8 µM. In short, it runs like this: as §1
For experiment [12], the system named is CP269. The description is as above. Particulars: P. falciparum in erythrocytes, SYBR Green DNA, 72 h; series mostly up to 12.8 µM. A digest of the protocol: as §1
Experiment [13] concerns CP286. The description is as above. Conditions: P. falciparum in erythrocytes, SYBR Green DNA, 72 h; series mostly up to 12.8 µM. A digest of the protocol: as §1
Experiment [14] relates to CP305. Described as above. Particulars: P. falciparum in erythrocytes, SYBR Green DNA, 72 h; series mostly up to 12.8 µM. In short, it runs like this: as §1
The subject of experiment [15] is DIV30. The experiment is described as above. Particulars: P. falciparum in erythrocytes, SYBR Green DNA, 72 h; series mostly up to 12.8 µM. A digest of the protocol: as §1
The subject of experiment [16] is FAB9. Described as above. Particulars: P. falciparum in erythrocytes, SYBR Green DNA, 72 h; series mostly up to 12.8 µM. In short, it runs like this: as §1
Experiment [17] deals with JCK. The experiment is described as above. Particulars: P. falciparum in erythrocytes, SYBR Green DNA, 72 h; series mostly up to 12.8 µM. In short, it runs like this: as §1
For experiment [18], the system named is PC49. Described as above. Particulars: P. falciparum in erythrocytes, SYBR Green DNA, 72 h; series mostly up to 12.8 µM. In short, it runs like this:
as §1

For experiment [19], the target named is Cytochrome P450 3A4 (Homo sapiens) (UniProt P08684). Nature of the experiment: qHTS Assay for Inhibitors and Substrates of Cytochrome P450 3A4 (AID 884). Also: % is scaled to controls: 0 for no effect and ±100 for the full control effect; nearly all actives have a fitted effect of over 50% in size. Conditions: recombinant CYP3A4, Luciferin-PPXE luminescence; series mostly up to 57.1 µM. In short, it runs like this: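 Luminescent readout of luciferin produced by CYP3A4 (20 nM) dealkylation of Luciferin-PPXE, 25 uM (its KM). NADPH-driven reaction ran 60 min at RT after 10 min compound preincubation; data scaled to 57 uM ketoconazole as 100% inhibition.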

Experiment [20] has the same target. Nature of the experiment: qHTS Assay for Activators of Cytochrome P450 3A4 (AID 885). Also: nearly all actives have a fitted effect of over 65% in size. Conditions: recombinant CYP3A4, Luciferin-PPXE luminescence, 60 min; series mostly up to 57.1 µM. A digest of the protocol: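 Using 20nM recombinant human CYP3A4 in potassium phosphate (200mM), substrate Luciferin-PPXE at 25uM, luminescent luciferin detection followed a 60-min RT NADPH reaction; data scaled to 57 uM ketoconazole.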

[21] abbreviates: measured here: cell count channel max response.
Where [22] appears, read: measured here: lipid channel max response.

Records with an inconclusive call do not appear. Calls of active or inactive are those of the source. Unless noted, calls follow the shape of the dose curve; as a rule, active = well fitted curve in the direction sought with a large enough effect; inconclusive = small, poorly fitted or top-dose-only effect, or another doubt; inactive = no such curve, though single readings can be large; an effect the other way counts as inactive or inconclusive.

The record followed here is PubChem BioAssay (NCATS).

Sequence of DNA dC->dU-editing enzyme APOBEC-3G (Homo sapiens) (Q9HC16 whole entry, looked up): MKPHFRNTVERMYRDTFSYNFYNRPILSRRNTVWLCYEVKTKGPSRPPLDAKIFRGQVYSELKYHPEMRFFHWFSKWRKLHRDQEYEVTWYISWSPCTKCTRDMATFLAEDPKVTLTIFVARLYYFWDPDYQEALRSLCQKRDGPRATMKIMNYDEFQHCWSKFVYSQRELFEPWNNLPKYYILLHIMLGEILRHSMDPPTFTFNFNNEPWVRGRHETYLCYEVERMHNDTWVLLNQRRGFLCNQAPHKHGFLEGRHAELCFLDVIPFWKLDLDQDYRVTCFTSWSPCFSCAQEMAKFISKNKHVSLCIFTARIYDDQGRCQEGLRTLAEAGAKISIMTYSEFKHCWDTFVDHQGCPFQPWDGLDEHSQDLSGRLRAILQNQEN
Sequence of Luciferin 4-monooxygenase (Photinus pyralis) (P08659 whole entry, looked up): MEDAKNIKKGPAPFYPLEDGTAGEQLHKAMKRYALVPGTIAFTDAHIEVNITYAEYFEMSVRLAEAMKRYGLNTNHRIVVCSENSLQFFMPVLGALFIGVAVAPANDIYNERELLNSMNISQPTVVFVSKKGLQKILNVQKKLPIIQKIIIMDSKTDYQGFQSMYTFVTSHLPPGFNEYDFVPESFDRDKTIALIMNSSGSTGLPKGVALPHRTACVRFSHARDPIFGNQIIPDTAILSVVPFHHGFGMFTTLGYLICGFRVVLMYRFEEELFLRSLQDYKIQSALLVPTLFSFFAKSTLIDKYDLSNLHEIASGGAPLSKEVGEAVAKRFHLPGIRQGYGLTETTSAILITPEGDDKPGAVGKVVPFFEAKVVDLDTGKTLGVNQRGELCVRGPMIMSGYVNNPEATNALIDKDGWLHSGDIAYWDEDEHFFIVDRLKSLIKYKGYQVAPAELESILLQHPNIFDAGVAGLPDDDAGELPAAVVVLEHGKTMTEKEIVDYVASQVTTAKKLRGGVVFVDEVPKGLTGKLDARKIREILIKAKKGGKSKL
Sequence of Ubiquitin carboxyl-terminal hydrolase 1 (Homo sapiens) (O94782 whole entry, looked up): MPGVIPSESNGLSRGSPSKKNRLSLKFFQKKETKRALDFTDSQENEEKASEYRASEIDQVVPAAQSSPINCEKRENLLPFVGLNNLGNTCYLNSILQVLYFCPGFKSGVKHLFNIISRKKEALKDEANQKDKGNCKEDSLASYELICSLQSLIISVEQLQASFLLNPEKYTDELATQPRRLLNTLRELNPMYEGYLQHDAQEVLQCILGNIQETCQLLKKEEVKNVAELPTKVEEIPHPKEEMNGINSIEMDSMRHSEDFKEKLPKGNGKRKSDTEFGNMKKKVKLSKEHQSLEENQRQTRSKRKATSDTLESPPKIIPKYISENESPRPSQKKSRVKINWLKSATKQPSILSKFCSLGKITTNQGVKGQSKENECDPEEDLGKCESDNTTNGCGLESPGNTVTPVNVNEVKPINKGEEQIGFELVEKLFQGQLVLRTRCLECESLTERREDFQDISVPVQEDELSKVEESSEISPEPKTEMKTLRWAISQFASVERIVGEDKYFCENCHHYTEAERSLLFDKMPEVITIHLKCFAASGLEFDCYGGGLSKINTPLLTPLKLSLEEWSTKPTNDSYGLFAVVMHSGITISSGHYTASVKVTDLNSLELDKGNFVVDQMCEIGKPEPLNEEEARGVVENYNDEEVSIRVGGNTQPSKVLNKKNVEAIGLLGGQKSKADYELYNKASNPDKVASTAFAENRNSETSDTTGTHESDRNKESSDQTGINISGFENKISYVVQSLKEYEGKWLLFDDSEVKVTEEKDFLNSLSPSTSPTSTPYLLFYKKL
Sequence of Cytochrome P450 3A4 (Homo sapiens) (P08684 whole entry, looked up): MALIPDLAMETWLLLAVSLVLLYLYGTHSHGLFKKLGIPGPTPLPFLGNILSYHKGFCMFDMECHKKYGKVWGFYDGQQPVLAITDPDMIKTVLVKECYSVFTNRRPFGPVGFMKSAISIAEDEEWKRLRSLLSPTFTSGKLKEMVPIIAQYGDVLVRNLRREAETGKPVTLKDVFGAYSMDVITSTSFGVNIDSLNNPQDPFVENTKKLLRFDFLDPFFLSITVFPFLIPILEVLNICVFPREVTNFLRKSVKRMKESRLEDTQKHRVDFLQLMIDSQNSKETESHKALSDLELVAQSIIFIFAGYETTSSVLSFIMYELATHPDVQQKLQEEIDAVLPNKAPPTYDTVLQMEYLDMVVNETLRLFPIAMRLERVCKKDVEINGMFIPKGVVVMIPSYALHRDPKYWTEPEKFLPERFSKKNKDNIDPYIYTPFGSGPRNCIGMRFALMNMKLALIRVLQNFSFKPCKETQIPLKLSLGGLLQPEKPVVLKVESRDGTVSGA

Regarding `C[C@H](CCC(=O)O)[C@H]1CC[C@H]2[C@H]3C(C[C@H](O)[C@]12C)[C@@]1(C)CC[C@@H](O)C[C@H]1C[C@H]3O` (stereo partly specified), the activity change, negative = inhibition in experiment [1] is 9.53% (inactive). The max response came to 17.9% in [1] (setting [21]) and 25.2% in [1] (setting [22]). For the same compound, the Potency entry in experiment [2] is “inactive”. Moreover, in [3], the compound was called inactive.

As to `Cc1cc(=O)oc2cc(O[C@@H]3O[C@H](C(=O)O)[C@@H](O)[C@H](O)[C@H]3O)ccc12`, in experiment [1], the activity change, negative = inhibition is 7.88% (inactive). Also, the max response in [1] (setting [21]) came out at 8.78%; in [1] (setting [22]) it was 16.3%. Further, the Potency entry in experiment [2] is “inactive”. Besides, the compound was classed as inactive in experiment [3].

Consider `C[C@@]12C=CC(=O)C=C1CCC1C3CC(O)[C@@](O)(C(=O)CO)[C@]3(C)CC(O)[C@]12F` (stereo partly specified), for which the Potency result in [4], in experiment [5], in experiment [2], in experiment [6], in [8] and in experiment [9] was “inactive” each time. Also, the Potency entry in [10], in [11], in experiment [12], in [13], in [14] and in [15] was “inactive” throughout. Moreover, the Potency entry in experiment [16], in experiment [17] and in experiment [18] was “inactive” each time. Moreover, the activity change, negative = inhibition in [1] was 10.8% (inactive). Besides, the max response in experiment [1] (setting [21]) came to 11.4%; in experiment [1] (setting [22]) it was 25.4%. The activity, negative = inhibition in experiment [7] (parasite line A) is 5.41% (inactive).

For the compound `O=C(O)C1(O)C[C@H](O)C(O)[C@@H](O)C1` (stereo partly specified), the Potency entry in experiment [19] and in [2] was “inactive” each time. Also, the activity change, negative = inhibition in experiment [1] is -0.572% (inactive). The figures for the max response in experiment [1] (setting [21]) and in experiment [1] (setting [22]) were -6.02% and -7.19%, respectively. In addition, the compound was called inactive in experiment [3].

Take `CCC(=O)O[C@@]1(C(=O)CCl)C(C)CC2C3CCC4=CC(=O)C=C[C@@]4(C)[C@]3(F)C(O)C[C@]21C` (stereo partly specified): the Potency result in experiment [20], in experiment [4], in experiment [5], in experiment [6], in experiment [16] and in experiment [17] was “inactive” throughout. In addition, the Potency entry in experiment [18] is “inactive”. Besides, the activity change, negative = inhibition in [1] is 11.7% (inactive). For the same compound, the max response was 9.83% in [1] (setting [21]) and 20.1% in experiment [1] (setting [22]). For the same compound, the figures for the Potency in [8] and in experiment [15] were 15.1 µM (active) and 12 µM (active), respectively.

Take `O=C(O)C1=C[C@@H](O)[C@@H](O)[C@H](O)C1`: the activity change, negative = inhibition in experiment [1] is 5.96% (inactive). Further, the results for the max response in experiment [1] (setting [21]) and in experiment [1] (setting [22]) were 13.7% and 21.4%, respectively. Besides, the Potency entry in [2] was “inactive”. Besides, the result in experiment [3] was inactive.

As for `CC(=O)OCC(=O)[C@]1(O)C(C)CC2C3CCC4=CC(=O)C=C[C@@]4(C)[C@]3(F)C(O)C[C@@]21C` (stereo partly specified), the activity change, negative = inhibition in experiment [1] is -6.8% (inactive). Further, the max response in [1] (setting [21]) is 9.77%; in experiment [1] (setting [22]), 2.72%. Also, the Potency entry in [2] is “inactive”.

For `C[C@]12CCC(=O)C=C1CCC1C2C(=O)C[C@]2(C)C1CC[C@]2(O)C(=O)CO` (stereo partly specified), the Potency entry in experiment [4], in experiment [5], in experiment [2], in [6], in experiment [8] and in experiment [9] was “inactive” in each case. Further, the Potency entry in [10], in experiment [11], in [12], in experiment [13], in [14] and in experiment [15] was “inactive” each time. Further, the Potency result in experiment [16], in experiment [17] and in experiment [18] was “inactive” throughout. In addition, the activity change, negative = inhibition in experiment [1] was -0.346% (inactive). Further, the max response in experiment [1] (setting [21]) worked out at 22.5%; in [1] (setting [22]), 22%. The activity, negative = inhibition in experiment [7] (parasite line A) is 3.27% (inactive); in experiment [7] (parasite line B), -0.753% (inactive).

With `Nc1ccn([C@@H]2O[C@H](CO)[C@@H](OP(=O)(O)O)[C@H]2O)c(=O)n1`, the activity change, negative = inhibition in experiment [1] was 4.4% (inactive). Also, the figures for the max response in experiment [1] (setting [21]) and in experiment [1] (setting [22]) were 7.76% and 8.34%, respectively. For the same compound, in [2], the Potency result is “inactive”. For the same compound, in experiment [3], the outcome was inactive.
